CHX counter: counter-screen for Shiga toxin inhibitors: cycloheximide protein synthesis inhibition. cell reporter, cycloheximide protein synthesis inhibition counterscreen. max response, %. 300,000 compounds, 12% hits; in the data active means max response mostly above about 13%, no sharp cut-off; inactive means mostly below about 14%; further: read at 38.3 µM for the half of the compounds with a filed dose; 0% is about no effect
Shiga inhibitor: inhibitors of Shiga toxin in Vero cells. Vero cells, Shiga toxin protein synthesis inhibition reporter. AID 2315. 290,000 compounds, 9.2% hits. inhibition, % at 38.7 µM; in the data active means inhibition mostly above about 28%, no sharp cut-off; inactive means mostly below about 43%; further: 0% is about no effect
Sm TGR block: blocks Schistosoma mansoni thioredoxin glutathione reductase; Potency, µM (top dose mostly 114 µM), for the others: at the top dose activity change, negative = inhibition, actives largely listed as inhibitors; 360,000 compounds, 3% hits; purified TGR, DTNB reduction, TNB absorbance 405 nm; Q962Y6; further: potency means the concentration at half of the fitted maximal effect; on the % scale 0 is the no-effect control and ±100 the full control effect; nearly all actives have a fitted effect of over 60% in size
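First, TGR (20 nM dispensed) and NADPH were mixed with compound. Second, a 15 min room-temperature incubation followed. Third, further NADPH and then DTNB were added to start the reaction. Finally, TNB absorbance was monitored kinetically.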
Pf growth 48h: P. falciparum growth inhibition at 48 hours (one generation); P. falciparum luciferase growth in erythrocytes, 48 h; Potency, µM (doses to about 28.7 µM), without a hit: at the top dose activity change, negative = inhibition, actives largely listed as inhibitors; 310,000 compounds, 5.9% hits; AID 504832; further: potency means the concentration at half of the fitted maximal effect; on the % scale 0 is the no-effect control and ±100 the full control effect
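Luciferase-expressing P. falciparum in infected erythrocytes (2% hematocrit, 0.1% parasitemia final) in RPMI 1640/0.5% Albumax were exposed to compound for 48 hours at 37 C, 5% CO2; growth read as luminescence.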
NS1 inh: influenza NS1 inhibition; Potency, µM (series often up to 46.1 µM), inactives show top-dose activity, positive = more growth; 270,000 compounds, 0.4% hits; AID 2326; calls by dose curve; further: potency means the concentration at half of the fitted maximal effect; actives are rising curves; nearly all actives have a fitted effect of over 50% in size
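S. cerevisiae expressing influenza A NS1, grown in glucose, washed, then diluted 1:100 into pH 6.0 -URA galactose medium with 23 nl compound. Growth recovery read as OD600; NS1-free strain serves as control.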
Pf growth 96h: inhibits malaria parasite growth, 96 h. AID 504834. Potency, µM (titrated, usually from 28.7 µM), for the others: at the top dose activity change, negative = inhibition, most hits filed as inhibitors. 320,000 compounds, 6.9% hits. P. falciparum luciferase reporter growth, 96 h; further: potency means the concentration at half of the fitted maximal effect; on the % scale 0 is the no-effect control and ±100 the full control effect
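Compounds incubated with erythrocytes infected by luciferase-expressing P. falciparum (2% hematocrit, 0.05% parasitemia final) for 96 hours, 37 C in 5% CO2. Growth inhibition scored as decreased luciferase luminescence.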
Active calls of the source: *; i = inactive; ? = inconclusive; / = no result shown; + = active, no number; [ ] = dose if it differs, or a comment. Only some compounds are listed: those with a hit (about 21% of all), similar ones and a draw of the others. Unless noted, the call rests on the fitted dose curve; in most records, active means well fitted curve in the direction sought with a large enough effect; inconclusive means small, poorly fitted or top-dose-only effect, or another doubt; inactive means no such curve, though single readings can be large; an effect the other way counts as inactive or inconclusive.

SMILES	CHX counter	Shiga inhibitor	Sm TGR block	Pf growth 48h	NS1 inh	Pf growth 96h
CCc1nnc(NC(=O)CCC(=O)NCCc2ccc(OC)c(OC)c2)s1	-3	-5	4%	-2%	19%	17%
CCCOC(=O)c1ccc(NC(=O)C2CCCO2)cc1 (centres undefined)	39*	66*	-10%	136%	-17%	-18%
Brc1ccc(CNc2nc3ccccc3n2CCN2CCCCC2)cc1	-2	-16	11%	?	0%	13µM*
O=C(Cn1c(=O)n(-c2ccc(F)c(Cl)c2)c(=O)c2sc3ccccc3c21)NC1CCCC1	/	/	7%	/	/	/
Cc1cc(=O)[nH]c(NN=C2C3CC4CC(C3)CC2C4)n1	18*	27	4%	8%	-2%	?
CCOC(=O)c1ccccc1NC(=S)N1CCN(C(=O)c2ccco2)CC1	-10	-9	-9%	4%	11%	?
CCCC1/C(=N/O)CC(c2ccccc2)NC1c1ccccc1 (centres undefined)	6	9	9%	12µM*	/	26%
CCCCn1c(=NC(=O)c2ccco2)c(C(=O)OCC)cc2c(=O)n3cccc(C)c3nc21	-2	7	-33%	12µM*	-1%	5.9µM*
COc1cccc(-c2cc(C(=O)N3CCOCC3)no2)c1	40*	41	-1%	156%	4%	?
C=CCOc1ccc(/C=C/C(C)=N\O)cc1	50*	85*	-15%	291%	-39%	i
Cc1nn(C)c(Oc2ccccc2)c1CCNC(=O)CCl	-3	-4	?	?	2%	10µM*
Cn1cccc1C(=O)OCC(=O)NC1CCS(=O)(=O)C1 (centres undefined)	1	-9	3%	1.5µM*	2%	18%
O=S(=O)(Nc1nc2ccccc2nc1Cl)c1ccc(Cl)cc1	-2	20	?	5%	-46%	28%
CN1CCC(N(C)S(=O)(=O)c2ccc(NC(=O)COc3cccc(Cl)c3)cc2)CC1	/	/	5%	9.3µM*	/	13µM*
CCn1cc(CNCc2ccc(OCC(O)CN(C)Cc3ccccc3)cc2)cn1 (centres undefined)	-2	-14	-16%[57.1 µM]	?	2%	?
COc1ccc(C(C(O)C(=O)c2c[nH]c3ccccc23)N2CCN(c3ccc(OC)cc3)CC2)cc1 (centres undefined)	7	10	-3%	13µM*	-9%	/
Cc1cccc(Oc2cc(NC(=O)Cn3cnc([N+](=O)[O-])n3)cc([N+](=O)[O-])c2)c1	-1	-5	3%	?	-9%	117%
CC(/C=C/c1ccccc1)=N\NC(=O)CCc1ccccc1	7	16	0%	?	0%	32%
O=C(CCN1CCc2ccccc2CC1)c1ccc2c(c1)OCCO2	10	4	0.35µM*	/	-213%	1%
CCOC(=O)c1[nH]c(C)c(CCC(=O)Nc2c(C)cc(C)cc2C)c1C	/	/	2%	/	/	/
Cn1c(CC(=O)Nc2ccccc2)nnc1SCC(=O)Nc1ccc(N2CCOCC2)cc1	39*	29	1%	27%	-18%	-3%
O=C(CSc1nnc(CNC(=O)C23CC4CC(CC(C4)C2)C3)n1-c1ccccc1)Nc1ccc(F)cc1	-4	-2	-13%	?	9%	?
Cc1ccccc1C(=O)c1cccn1CC(=O)NCc1ccc2c(c1)OCO2	23*	51	-3%	16%	-62%	?
Cc1ccc(S(=O)(=O)c2cn(CC(=O)Nc3ccc4c(c3)OCO4)c3ccccc3c2=O)cc1C	/	/	-15%	/	/	/
COc1ccc(C(=O)c2sc(Nc3ccc(NC(C)=O)cc3)nc2C)cc1	0	12	-1%	20%	15%	?
CCOc1ccc(CCNS(=O)(=O)c2cc(Br)cc3c2N(C(C)=O)CC3)cc1OCC	/	/	-14%	/	/	/
O=C(Cn1cnc2cc([N+](=O)[O-])ccc2c1=O)Nc1ccc(N2CCOCC2)cc1	-3	16	5%	65%	-1%	27%
Cc1cc(Cn2nnc3ccccc32)c(O)c(C(C)(C)C)c1	/	/	0%	12µM*	/	?
Cn1cccc1/C=C1\Cc2ccccc2C1=O	42*	+	3%	475%	/	-3%
CN(C)S(=O)(=O)c1ccc2c(c1)c(=O)c(C(=O)N1CCN(c3cccc(Cl)c3)CC1)cn2C	/	/	-2%	/	/	/

Screening results as filed in PubChem.
